Values joined by “and” are separate entries in the source; they are usually repeats but may differ in a detail not shown here. Equal values may be shown once. Active and inactive are the calls of the source. Rule for the calls: active = hit-call score of the fitted dose curve at least 0.9, where 1 is the maximum; inactive = score below 0.9.
Read-out: Urokinase-type plasminogen activator receptor (uPAR), PLAUR (gene 5329)
Experiment: BSK_CASM3C_uPAR: BioMAP Diversity Plus: CASM3C Assay for Urokinase-type plasminogen activator receptor (uPAR) Biomarker Activity (AID 2283054);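 note: cell-surface uPAR protein level quantified by ELISA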
Settings: primary human coronary artery smooth muscle cells; actives raise or lower the signal

| SMILES | outcome | AC50 |
| --- | --- | --- |
| CC(=O)OCCC(C)CC(C)(C)C (stereo unspecified) | inactive |  |
| CC1CCC(C(C)CS)CC1S (stereo unspecified) |  | 20 µM (active) |
| CC(=O)[C@H]1CC[C@H]2[C@@H]3CC=C4C[C@@H](O)CC[C@]4(C)[C@H]3CC[C@]12C | inactive |  |

Read-out: Vascular cell adhesion molecule 1 (VCAM1), VCAM1 (gene 7412)
Experiment: BSK_CASM3C_VCAM1: BioMAP Diversity Plus: CASM3C Assay for Vascular cell adhesion molecule 1 (VCAM1) Biomarker Activity (AID 2283055);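 note: VCAM-1 protein level quantified by ELISA on the cells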
Settings: primary human coronary artery smooth muscle cells; actives raise or lower the signal

| SMILES | outcome | AC50 |
| --- | --- | --- |
| CCn1c2ccccc2c2cc(N)ccc21 | inactive |  |
| Cc1ccc(Nc2ccc(O)c3c2C(=O)c2ccccc2C3=O)cc1 | inactive |  |
| Cc1ccc(O)c(C(C)(C)C)c1 |  | 30 µM (active) |
| CCCCCCCCCCCCCCCCCC(=O)OCC(CC)CCCC (stereo unspecified) | inactive |  |
| CCCCC(CC)COCCC#N (stereo unspecified) | inactive |  |
| C[C@H]1C[C@@H]2[C@H]([C@@H](O)C[C@@]3(C)[C@H]2CC[C@]3(O)C(=O)CO)[C@@]2(C)C=CC(=O)C=C12 |  | 860 nM (active) and 150 nM (active) |
| O=P(c1ccccc1)(c1ccccc1)c1ccccc1 | inactive |  |
| CC(C)Oc1ccccc1O | inactive |  |
| CC(=O)/C=C/C1=C(C)CCCC1(C)C |  | 0.016 µM (active) |
| CC[Si](OC(C)=O)(OC(C)=O)OC(C)=O | inactive |  |
| CNC[C@H](O)c1cccc(O)c1 | inactive |  |
| O=[N+]([O-])c1cc(C(F)(F)F)ccc1Cl | inactive |  |
| CCCCCCCCCC=O | inactive |  |
| COc1cc(C=O)ccc1OC(=O)C(C)C | inactive |  |
| Nc1cc([N+](=O)[O-])ccc1O | inactive |  |
| CCc1c(C)cc(N)c(CC)c1N | inactive |  |
| C=C(C)C(=O)O[C@H]1C[C@@H]2CC[C@@]1(C)C2(C)C |  | 12.1 µM (active) |
| CC(=O)O[C@]1(C(C)=O)CC[C@H]2[C@@H]3C[C@H](C)C4=CC(=O)CC[C@]4(C)[C@H]3CC[C@@]21C | inactive |  |
